Source: PubChem
TDP1 cell noCPT: qHTS for Inhibitors of human tyrosyl-DNA phosphodiesterase 1 (TDP1): qHTS in cells in absence of CPT | DT40 Tdp1-/- hTDP1 cells, no CPT, ATP luminescence, 48 h | Potency, µM (doses to about 46.2 µM), usual class: inhibitors | 420,000 compounds, 15% hits | AID 686978, 2013; further: nearly all actives have a fitted effect of over 55% in size
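Chicken DT40 Tdp1-/- cells complemented with human TDP1, screened without camptothecin (DMSO vehicle only), 400 cells/well. Compounds pin-transferred, cells incubated at 37 °C for at least 48 hr. Growth read as ATP-dependent luminescence (CellTiter-Glo, 30 min at RT).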
DT40 TDP1 CPT: DT40-hTDP1 cell growth loss with CPT | chicken DT40 Tdp1-/-;hTDP1 cells + 20 nM CPT, ATP luminescence, 48 h | Potency, µM (top dose mostly 46.2 µM), most hits filed as inhibitors | 420,000 compounds, 12% hits; further: nearly all actives have a fitted effect of over 55% in size
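Chicken DT40 Tdp1-/- cells complemented with human TDP1, 400 cells/well, exposed to compounds plus 20 nM camptothecin for at least 48 h at 37 C; viability read as ATP content by CellTiter-Glo luminescence.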
TDP1 inh: blocks human tyrosyl-DNA phosphodiesterase 1; Q9NUW8; recombinant TDP1, AlphaScreen DNA substrate cleavage; Potency, µM (titrated, usually from 130 µM), actives largely listed as inhibitors; 350,000 compounds, 0.28% hits; AID 485290; further: nearly all actives have a fitted effect of over 40% in size
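Compounds were preincubated with Tdp1 (1 nM final) for 15 min at room temperature before substrate (15 nM final) started a 5 min reaction; beads (10 ug/ml final) were then added for 10 min before AlphaScreen detection.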
IL-1B inflam inh: blocks inflammasome-driven IL-1 beta release. THP-1 LPS/ATP IL-1B secretion, AlphaLISA, 16 h; active compounds read low. activity change, % at 57.5 µM. 360,000 compounds, 4.7% hits; in the data active means activity change below about -50%; inconclusive means mostly about -30% to -49%
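THP-1 cells pretreated 1 hr with compounds (up to 57.5 uM final), then stimulated with LPS (250 ng/mL final) plus ATP (1.25 mM final); secreted IL-1B measured by AlphaLISA after 16 hr, decreased signal indicating inhibition.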
Six1-Eya2 blk: blocks human Six1 binding to Eya2; AID 651725; Q15475+O00167; 360,000 compounds, 0.56% hits; AlphaScreen GST-Six1/His-Eya2 binding, biochemical; active compounds read low; activity change, % (no concentration beside the values); in the data active means activity change below about -65%; inconclusive means mostly about -30% to -63%
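GST-Six1 + His-Eya2 (5X stock: 250/500 nM); Tris pH 8.0, 300 mM NaCl, 0.05% BSA, 0.02% Tween 20; GSH donor/Ni acceptor beads; 1 h 37 °C dark; AlphaScreen readout.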
CtBP-E1A blk: blocks the CtBP interaction with E1A | AlphaScreen GST-E1A/His-CtBP binding, 1536-well; active compounds read low | activity change, % (no concentration beside the values) | AID 651724 | 340,000 compounds, 0.49% hits; in the data active means activity change below about -65%; inconclusive means mostly about -30% to -63%
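In 5 uL wells, 23 nL compound meets equimolar GST-E1A and His-CtBP (5X stock 125 nM each) for 2 h, 37 °C. Beads (5X, 50 ug/mL) then 1 h, 37 °C, dark.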
Numbers stand for hits; – = inactive; ? = inconclusive; · = no result shown; [ ] = remark or other dose. Sampled rows, rich in hits. Any-hit rate of the full collection: about 18%. Unless noted, the call rests on the fitted dose curve; in most records, active means well fitted curve in the direction sought with a large enough effect; inconclusive means small, poorly fitted or top-dose-only effect, or another doubt; inactive means no such curve, though single readings can be large; an effect the other way counts as inactive or inconclusive.

SMILES	TDP1 cell noCPT	DT40 TDP1 CPT	TDP1 inh	IL-1B inflam inh	Six1-Eya2 blk	CtBP-E1A blk
O=C(c1ccc(COc2ccc3ccccc3c2)o1)N1N=C(C(F)F)CC1(O)C(F)F (configuration not stated)	21µM	?	–	–	–	–
O=C(O)c1ccccc1N(c1ccccc1)c1ccccc1	–	–	·	·	–	–
CCN(C[C@H]1N[C@@](Cc2ccccc2)(C(=O)OC)[C@H]2C(=O)N(C)C(=O)[C@@H]12)C(=O)Nc1ccc(C(F)(F)F)cc1	?	16µM	–	–	–	–
O=C(NC(=S)Nc1ccccc1N1CCCCC1)c1cccs1	20.6µM	16.4µM	–	–	–	–
N#C/C(=C\c1cccc(Cl)c1)c1n[nH]c(Cn2cncn2)n1	–	–	–	–	–	–
CC(C)C[C@H](NC(=O)c1[nH]cnc1C(=O)N[C@@H](Cc1ccccc1)C(=O)OC(C)(C)C)C(=O)OCc1ccccc1	23µM	?	·	–	–	·
Cc1nc2c(C(=O)NCc3ccccc3Cl)cnn2c(C)c1Cc1c(F)cccc1Cl	8.2µM	8.2µM	–	·	·	·
Cc1cccc(OCCCCn2c(C3CC(=O)N(c4ccc(C)cc4C)C3)nc3ccccc32)c1 (configuration not stated)	?	?	–	·	·	·
O=C(CCCCC(=O)OC1CCCCC1)OC1CCCCC1	–	?	·	–	–	–
Cc1ccc(NC(=O)c2c(C(F)(F)F)nn(C)c2Cl)cc1C	–	–	–	–	–	–
COc1ccc(S(=O)(=O)N2CCN(c3c(C)cccc3C)CC2)cc1OC	–	?	–	–	–	–
CN(C1=C(NC(=O)c2ccccc2)C(=O)c2ccccc2C1=O)C1CCS(=O)(=O)C1 (configuration not stated)	2.59µM	2.59µM	–	?	–	–
COc1cc(-c2cnc3c(NC=O)cc(-c4ccc(N5CCN(C)CC5)cc4)cn23)cc(OC)c1OC	3.7µM	3.3µM	·	–	?	–
COc1ccc(-c2nc(SCC(=O)NC3CCCC3)c(-c3ccccc3)[nH]2)cc1OC	?	?	–[12.3 µM]	·	·	·
CCOC(=O)c1ccc(Nc2cc(C)nc(-c3ccccc3)n2)cc1	5.2µM	4.6µM	·	–	–	·
O=C(Nc1ccc2c(c1)OCCO2)c1cc(-c2ccccn2)nc2ccc(Br)cc12	?	?	–	–	–	–
CSc1nc(N)nc2c1ncn2CC(=O)NCc1ccc2c(c1)OCO2	8.2µM	16.4µM	·	–	–	–
COc1ccc(NC(=O)c2nnn(Cc3ccc(SC)cc3)c2N)c(OC)c1	–	–	–	–	–	–
COc1ccc(N2CCN(CC(=O)NC(=O)NCc3ccccc3)CC2)cc1	–	–	–	–	–	–
Cc1cc(C)c(S(=O)(=O)N2CCCCC2CCNC(=O)C(=O)NCCN2CCOCC2)c(C)c1 (configuration not stated)	?	?	–	–	–	–
Cc1ccc(Cl)cc1NC(=O)N[C@@H](C)C(=O)O	–	–	–	–	–	–
O=C(CN1C(=O)COc2ccc(S(=O)(=O)N3CCCC3)cc21)NCCc1ccc(Cl)cc1	23.1µM	?	–	·	·	·
Cc1ccc(C)c(NC(=O)CCC(=O)N/N=C/c2cc([N+](=O)[O-])ccc2O)c1	?	?	–	–	-86	·
COc1ccc2[nH]c(=O)c(CN(CCO)S(=O)(=O)c3ccc(C)cc3)cc2c1	?	–	–	–	–	·
C=CCN1[C@@H](Cc2ccccc2)COc2cc(N3CCSCC3)ccc2S1(=O)=O	?	?	·	–	–	–
SMILES	TDP1 cell noCPT	DT40 TDP1 CPT	TDP1 inh	IL-1B inflam inh	Six1-Eya2 blk	CtBP-E1A blk
Cc1cc(Oc2ccc3ccccc3c2)nc(SCC(=O)c2ccccc2)n1	18.4µM	20.6µM	–	–	–	–
CCN1CCN(C2=C(Cl)C(=O)N(Cc3ccccc3)C2=O)CC1	?	23.1µM	–	–	–	–
Cc1ccc(Cl)cc1N1CCN(C(=O)c2ccc(C)c(-n3c(C)nc4cccnc43)c2)CC1	5.17µM	7.31µM	–	·	·	·
COc1ccc(Oc2nc3c(c(=O)n(Cc4ccccc4Cl)c(=O)n3C)n2C)cc1	6.5µM	?	–	·	·	·
COc1ccc([C@H]2C[C@H](n3cc(-c4ccc(F)cc4)nn3)[C@@H](O)CN2CC2CCCCC2)cc1	?	?	·	–	–	–
CS(=O)(=O)c1ccc(N2CCN(S(=O)(=O)c3cccs3)CC2)c([N+](=O)[O-])c1	?	–	–	–	–	·
COc1ccc(/C=N/NC(=O)c2ccncc2)cc1COc1ccc(NC(C)=O)cc1	8.2µM	5.8µM	–	–	–	·
CC(=O)c1cc2c(cc1NC(=O)c1cc(C)nn1-c1ccccc1)OCO2	3.66µM	5.17µM	–	–	–	–
CCOC(=O)C1=C(C)C(c2ccc(OC)cc2)NC(=S)N1 (configuration not stated)	29µM	21µM	–	–	–	–
Cn1nnc(NC(=O)c2ccccc2F)n1	–	–	–	–	–	–
O=C(NO)c1ccccc1	22µM	24µM	–	·	·	·
Cc1ccc(-n2nc3cc(C)c(N)cc3n2)cc1	–	–	–	–	–	–
Cc1ccccc1-c1cc2nc(NCc3ccncc3)n(C)c(=O)c2s1	?	?	·	–	–	–
ClCC1=Nc2ccccc2Cc2ccccc21	?	–	·	·	–	–
CCOC(=O)c1scc(-c2ccccc2)c1S(=O)(=O)Nc1cc(Cl)c(OC)cc1OC	15µM	?	–	·	·	·
c1ccc(CCNCCCOc2cccc3ccccc23)cc1	?	–	·	-100.8	–	–
Clc1cccc(-c2nc(NCCN3CCOCC3)c3ccccc3n2)c1	?	?	–	-86	–	–
NC(=O)c1cc2ccccc2o/c1=N\NC(=O)c1ccccc1O	?	?	·	–	–	–
O=C(CN(C(=O)c1csnn1)c1ccc(F)cc1)NCc1ccc2c(c1)OCO2	–	–	·	–	–	–
CC1(C(=O)NCC(F)(F)F)CCN1C(=O)C1(c2ccccc2)CC1 (configuration not stated)	–	–	·	–	–	–
Cn1c(N2CCN(c3ccccn3)CC2)nc2c1c(=O)n(Cc1ccc(Cl)cc1)c(=O)n2C	?	16µM	–	–	–	–
CC(C)c1ccc(OCC(=O)NCCS(=O)(=O)N2CCN(c3ccc(F)cc3)CC2)cc1	–	–	–	·	·	·
COc1ccc(Br)cc1Cn1nnc(C(=O)Nc2cccc(SC)c2)c1N	23µM	16µM	–	·	·	·
COc1cccc(-c2cc(C(=O)NC3CC3)c3ccccc3n2)c1	?	?	–	–	–	–
O=S(=O)(Nc1nc2ccccc2nc1Nc1ccc(N2CCOCC2)cc1)c1cc(Cl)ccc1Cl	13µM	?	–	–	–	–
